# The entries come from a sample that favours hits as a whole.
# KDM5B inh = Primary screen for KDM5B Histone Demethylases FDH-coupled qHTS; AID 1347165, 2019; Lysine-specific demethylase 5B (Homo sapiens), Q9UGL1; KDM5B demethylase, FDH-coupled NADH fluorescence (FDH is formaldehyde dehydrogenase); 220,000 tested, 2.6% active; Potency, µM (doses to about 57.7 µM), most hits filed as inhibitors; active = well fitted inhibition curve with a large enough effect; note: nearly all actives have a fitted effect of over 70% in size
#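 Compound dilutions met 200 nM (final) KDM5BΔAP for 10 min at room temperature before substrate addition. The substrate mix held 12.5 µM H3K4me3 with cofactors 25 µM α-ketoglutarate and 50 µM Fe²⁺. NADH signal gain over 30 min defined activity.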
# Numbers stand for hits; i = inactive.
SMILES,KDM5B inh
CCOC(=O)N1CCC(Nc2ncncn2)CC1,i
CN1C(=O)c2cccn2CC1CNC(=O)NC1CCCC1 (stereo not given),i
COc1ccc(-c2cnc3[nH]cc(CC(=O)NCCc4ccccn4)c3c2)cc1,35.5µM
Cc1n[nH]c(C)c1S(=O)(=O)N1CCC(C)CC1,i
CN(C)C(=O)c1nc(C(C)(C)C)c2ccccn12,112µM
Cn1cc(CNC(=O)C[C@@H]2C[C@H]3O[C@H](CNC(=O)Nc4ccc(F)cc4)[C@@H](O)[C@H]3O2)cn1,i
COc1cc2c(cc1C(=O)N1CCC3(CC1)c1nc[nH]c1CCN3C)CCC2,i
O=C(NC[C@H]1O[C@@H](CO)[C@@H](O)[C@H]1N1CCN(c2ccccn2)CC1)c1ccc(F)c(Cl)c1,i
CC(=O)c1c(C)nn(CC(=O)N2CCN3C(=O)CN(C)C(=O)C3C2)c1C (stereo not given),i
CC(C)=CCCC(C)[N+]1(C)CCCCC1 (stereo not given),i
Cc1ccc(C(=O)/C=C\N(C)C)cc1,i
COc1ccc(NC(=O)CCc2cc3ccccc3[nH]c2=O)cc1OC,i
CCC(=O)c1cc(Cl)ccc1OCC(=O)Nc1ccccc1N1CCCC1=O,i
O=C(NC1CCCCC1)N1CCC(c2noc(-c3ccncc3)n2)C1 (stereo not given),i
CC(C)CNC(=O)N1CCC(c2noc(-c3ccccc3)n2)C1 (stereo not given),i
O=C(NC1COC1)c1ccc2c(c1)C1(CCN(CC3CC3)C1)CN2Cc1ccccc1 (stereo not given),35µM
O=c1[nH]cccc1-c1nc2ccccc2[nH]1,i
COCCNC(=O)C1(CCO)CCN(Cc2ccccc2)C1 (stereo not given),i
NCc1ccc(C(=O)N2CCCC2)cc1,i
COc1ccc(-n2c(SCC(=O)c3c[nH]c(C(=O)N4CCCC4)c3)nnc2-c2ccncc2)cc1,i
Cc1nn(-c2ccc(Cl)nn2)c2c1C(c1cccc3nccnc13)CC(=O)N2 (stereo not given),i
COCCOc1ccnc(-c2noc([C@@H]3CCCN3Cc3cccnc3)n2)c1,i
COc1ccc(-n2ccn(CC(=O)Nc3ccc(C)cc3C)c(=O)c2=O)cc1,i
CC1(C)Cc2cccc(OCC(=O)OCC(=O)Nc3ccc(F)c(F)c3)c2O1,i
COC(=O)CCC(NC(=O)C12CC3CC(CC(C3)C1)C2)C(=O)OC (stereo not given),i
SMILES,KDM5B inh
COc1ccc2cc(CN3CCC(OC)CC3)c(-c3cccc(C)c3)nc2c1,25.1µM
CC(C)c1ccc2oc(-c3ccc(NC(=O)c4ccc([N+](=O)[O-])o4)cc3)nc2c1,i
O=C(N1CCCC1)N1CCn2c(nnc2-c2cncc(Br)c2)C1,i
COc1ccc(-c2nnc3ccc(NCCc4ccccc4)nn23)nc1,i
CN(C)C[C@@H]1CN(c2ncccn2)C[C@H]1NS(=O)(=O)c1ccc(Cl)cc1,28µM
CCCNC(=O)COc1ccccc1NC(C)=O,i
COc1ccc(OC)c(S(=O)(=O)Nc2ccc(Nc3nc(C)cc(N(C)C)n3)cc2)c1,i
CCCN(CCC)Cc1ccc(C(=O)NCc2c(C)noc2C)cc1,28µM
Cc1c(-c2ccccc2)[nH]c2c(CNC(=O)Cn3ccc(=O)[nH]c3=O)cc(Cl)cc12,28µM
CN(C)C(=O)c1ccc(Cl)nc1,i
Cc1ccc(Nc2ncncc2-c2nc(-c3ccccc3)no2)c(Cl)c1,i
COc1ccccc1CC(=O)NC(c1ccccc1)c1ccccc1,i
Cc1cc(C(=O)OC(C)C(=O)C23CC4CC(CC(C4)C2)C3)c(C)o1 (stereo not given),i
CCc1cc(C(=O)O)cs1,i
C(#CCN1CCN(C(c2ccccc2)c2ccccc2)CC1)COC(c1ccccc1)c1ccccc1,i
O=C(c1ccc(-c2ccc(N3CCCCCC3)nc2)cc1)N1CCCC1,25.1µM
COc1ccc2cc(/C=C(\NC(=O)c3ccccc3)C(=O)N(C)C)c(Cl)nc2c1,i
O=C(NCCn1ccn2nc(-c3ccc(F)cc3)cc2c1=O)c1cccc(Cl)c1,i
Cc1cccc(=O)n1CCC(=O)NCc1cc2n(n1)CCN(C(=O)N(C)C)C2,i
CCCC(C(=O)Nc1nc2ccc(F)cc2s1)c1ccccc1 (stereo not given),i
COC(=O)CNC(=O)C(C)(C)c1ccccc1,i
CC(=O)c1cn(CC(=O)NC2CCCCC2)c2ccccc12,i
Fc1cccc(CSc2ccc(-c3cccs3)nn2)c1,i
CCOC(=O)/C(C#N)=C/N=CN(C)C,i
Cc1cn2nc(C(=O)Nc3cccc(F)c3C)cc2c(N(C)Cc2ccccc2)n1,28.2µM
SMILES,KDM5B inh
FC(F)(F)c1ccc(/C=N/Nc2cc(C(F)(F)F)ccc2Cl)cc1,i
Cc1nc(CN2C[C@H](C(=O)N3CCN(c4ccccn4)CC3)C[C@@H]2c2ccc(F)cc2)cs1,28µM
CC(C)c1ccc2cc(C(=O)N(Cc3ccco3)C3CC3)[nH]c2c1,i
CCOc1cc(/C=C/C(=O)c2ccc(Cl)c(Cl)c2)ccc1O,i
Cc1cccc(/C=C/C(=O)c2cc3cc(Cl)ccc3oc2=O)c1,i
Cc1ccccc1-n1nc(CO)c(C(=O)NCc2cccnc2)n1,i
Cc1ccc(NS(=O)(=O)c2cc(NC(=O)Cc3n[nH]c(=O)c4ccccc34)ccc2C)c(C)c1,i
CCCn1c(=O)n(CCC(=O)N(C)CC(=O)Nc2cccc(F)c2)c2ccccc21,i
OCCc1cnc2c(-c3nc(-c4cccnn4)no3)cnn2c1,25µM
Cc1ccc(CNC(=O)CCCn2c(C)c3cnn(-c4ccccc4)c(=O)c3c2C)cc1,i
Cc1noc(C)c1S(=O)(=O)Nc1cccc(C(F)(F)F)c1,i
Cc1ccc(NC(=O)c2cc(-c3ccncc3)nc3ccccc23)c(O)c1,i
CNC(=O)c1ccc(N2CC3CC(C2)[C@H]2CCCC(=O)N2C3)nc1 (stereo not given in full),i
COc1ccccc1C(=O)NCc1nnc2ccc(-c3ccc(C)cc3)nn12,13µM
COc1ccc(-c2ccc3nnc(CNC(=O)COc4ccccc4)n3n2)cc1,28µM
Cn1cnc2c1c(=O)n(CC(=O)NCc1cccc(Cl)c1)c(=O)n2C,i
Cc1ccccc1-c1cn(C)c(=O)n2cc(COc3ccc(Cl)cc3)nc12,i
O=C1N[C@@H]2CCN(C(=O)c3ccccc3)[C@@H]2C(=O)N1c1ccc(Oc2ccccc2)cc1,i
COc1ccc2c(c1)CCN=C2C[C@H]1CN(C(=O)Cc2cccs2)CC[C@H]1CC(=O)O,35.5µM
c1ccc(Nc2cc3c(cn2)NCCN(Cc2ccsc2)C3)cc1,35.5µM
CN(Cc1cccnc1)c1ccc(-c2nc(COc3ccccc3)no2)cn1,35.5µM
Cc1ccc(N(C(C)C(=O)Nc2ccc(C)c(Cl)c2)S(C)(=O)=O)cc1C (stereo not given),i
CCOC(=O)C1=C(C)N(C2CC2)C(=O)NC1c1ccccc1OC(F)F (stereo not given),i
Cc1ccc(N2CCN(c3nc4ccccc4n4nnnc34)CC2)c(C)c1,i
CCCCCCCCCCCCCCCC(=O)Nc1ccccc1,i
N#CC1CCN(C(=O)c2nc(-c3cccc(C(F)(F)F)c3)c3cnccn23)CC1,25µM
